Data: PMC7862700, “An all-to-all approach to the identification of sequence-specific readers for epigenetic DNA modifications on cytosine”

Key:
Experiment in all cases: DAPPL (digital affinity profiling via proximity ligation, sequencing); 10 mM Tris-HCl pH 7.5, 50 mM NaCl, 1 mM DTT, 4% glycerol, room temperature, 30 min; GST-TFs on glutathione beads, 16-mer random dsDNA library, 0.1% formaldehyde crosslink after washing; high values mean tight binding
Details in all cases: protein: recombinant; tags: N-terminal GST; dsDNA, one strand shown
FLI1 = target: T1, FLI1 (Homo sapiens, UniProt Q01543 1-452)
T1 sequence: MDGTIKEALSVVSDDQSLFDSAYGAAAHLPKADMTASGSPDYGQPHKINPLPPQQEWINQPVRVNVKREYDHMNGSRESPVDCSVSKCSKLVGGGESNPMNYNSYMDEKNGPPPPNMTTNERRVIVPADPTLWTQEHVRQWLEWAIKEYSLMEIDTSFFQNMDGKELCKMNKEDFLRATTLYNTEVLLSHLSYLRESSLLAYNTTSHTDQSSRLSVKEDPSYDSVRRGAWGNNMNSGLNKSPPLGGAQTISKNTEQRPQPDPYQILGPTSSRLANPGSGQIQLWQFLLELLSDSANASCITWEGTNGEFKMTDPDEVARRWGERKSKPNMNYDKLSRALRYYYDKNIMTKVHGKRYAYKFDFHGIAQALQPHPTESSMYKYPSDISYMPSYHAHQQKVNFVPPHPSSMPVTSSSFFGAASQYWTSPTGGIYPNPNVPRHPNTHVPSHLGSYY
How it was run: (§1)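 Each value of binding signal is a hexamer's read frequency for a factor divided by the same hexamer's frequency in the tag-only sample. Barcoded, bead-captured GST fusions of human transcription factors made in yeast were pooled with that sample and incubated with 200 nmole of a random double-stranded 16-mer DNA library in Tris/NaCl/DTT/glycerol buffer at room temperature for 30 min. Washing, 0.1% formaldehyde crosslinking, proximity ligation, PCR and Illumina NextSeq500 sequencing followed.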

ELK1 = target: T2, ELK1 (Homo sapiens, UniProt P19419 1-428)
T2 sequence: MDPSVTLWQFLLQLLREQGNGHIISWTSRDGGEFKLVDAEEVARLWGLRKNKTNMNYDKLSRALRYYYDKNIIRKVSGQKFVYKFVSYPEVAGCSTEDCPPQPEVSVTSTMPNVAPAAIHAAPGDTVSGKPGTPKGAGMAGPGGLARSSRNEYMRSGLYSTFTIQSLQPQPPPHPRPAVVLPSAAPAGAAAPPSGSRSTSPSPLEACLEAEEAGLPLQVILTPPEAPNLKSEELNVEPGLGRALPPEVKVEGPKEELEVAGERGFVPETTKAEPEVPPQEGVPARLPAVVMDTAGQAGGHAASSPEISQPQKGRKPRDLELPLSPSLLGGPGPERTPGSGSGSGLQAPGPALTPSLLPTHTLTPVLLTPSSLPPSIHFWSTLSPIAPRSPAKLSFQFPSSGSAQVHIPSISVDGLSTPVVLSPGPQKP
How it was run: as §1

GABPA = target: T3, GABPA (Homo sapiens, UniProt Q06546 1-454)
T3 sequence: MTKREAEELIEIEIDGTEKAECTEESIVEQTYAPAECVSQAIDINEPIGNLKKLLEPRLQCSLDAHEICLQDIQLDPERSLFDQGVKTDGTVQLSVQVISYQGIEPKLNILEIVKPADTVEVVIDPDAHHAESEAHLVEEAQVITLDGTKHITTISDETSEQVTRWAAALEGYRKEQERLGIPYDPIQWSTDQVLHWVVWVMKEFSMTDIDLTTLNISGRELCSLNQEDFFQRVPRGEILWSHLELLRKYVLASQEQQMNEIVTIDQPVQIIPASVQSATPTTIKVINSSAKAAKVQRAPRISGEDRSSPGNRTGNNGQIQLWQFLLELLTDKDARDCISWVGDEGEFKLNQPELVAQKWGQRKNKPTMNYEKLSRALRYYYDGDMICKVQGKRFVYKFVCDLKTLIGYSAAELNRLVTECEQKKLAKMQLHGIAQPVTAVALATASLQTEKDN
How it was run: as §1

ERG = target: T4, ERG (Homo sapiens, UniProt P11308 1-479)
T4 sequence: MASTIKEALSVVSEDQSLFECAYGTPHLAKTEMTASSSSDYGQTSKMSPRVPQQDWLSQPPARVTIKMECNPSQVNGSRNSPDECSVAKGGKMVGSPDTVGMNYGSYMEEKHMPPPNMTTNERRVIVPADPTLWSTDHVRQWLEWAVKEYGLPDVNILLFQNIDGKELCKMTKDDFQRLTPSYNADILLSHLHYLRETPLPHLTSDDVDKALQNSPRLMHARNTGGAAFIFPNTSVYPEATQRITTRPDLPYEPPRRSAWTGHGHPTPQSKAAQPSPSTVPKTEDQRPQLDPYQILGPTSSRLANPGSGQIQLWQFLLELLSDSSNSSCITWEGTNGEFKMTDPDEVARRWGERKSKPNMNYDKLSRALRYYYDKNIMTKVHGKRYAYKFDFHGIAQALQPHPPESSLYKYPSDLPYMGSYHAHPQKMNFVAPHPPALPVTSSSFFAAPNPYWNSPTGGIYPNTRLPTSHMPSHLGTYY
How it was run: as §1

ELF1 = ELF1 (Homo sapiens, UniProt P32519 1-619)
ELF1, sequence (P32519 whole entry): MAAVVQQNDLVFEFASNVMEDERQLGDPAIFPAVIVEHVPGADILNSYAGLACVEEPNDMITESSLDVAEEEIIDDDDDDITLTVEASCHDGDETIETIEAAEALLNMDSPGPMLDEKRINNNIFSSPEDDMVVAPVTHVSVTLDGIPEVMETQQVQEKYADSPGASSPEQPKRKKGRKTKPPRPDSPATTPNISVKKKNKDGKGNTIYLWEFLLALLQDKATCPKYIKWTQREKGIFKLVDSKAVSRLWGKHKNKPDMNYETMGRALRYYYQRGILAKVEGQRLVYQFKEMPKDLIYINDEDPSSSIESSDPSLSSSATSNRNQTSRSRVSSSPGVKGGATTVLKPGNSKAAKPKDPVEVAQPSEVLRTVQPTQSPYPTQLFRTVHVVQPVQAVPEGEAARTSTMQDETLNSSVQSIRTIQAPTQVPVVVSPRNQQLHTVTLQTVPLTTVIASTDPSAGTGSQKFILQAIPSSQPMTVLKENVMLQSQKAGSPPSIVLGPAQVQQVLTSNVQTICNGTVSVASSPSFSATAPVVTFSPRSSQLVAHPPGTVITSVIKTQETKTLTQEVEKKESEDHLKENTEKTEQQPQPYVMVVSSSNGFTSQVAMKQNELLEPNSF
How it was run: as §1

EHF = target: T5, EHF (Homo sapiens, UniProt Q9NZC4 1-300)
T5 sequence: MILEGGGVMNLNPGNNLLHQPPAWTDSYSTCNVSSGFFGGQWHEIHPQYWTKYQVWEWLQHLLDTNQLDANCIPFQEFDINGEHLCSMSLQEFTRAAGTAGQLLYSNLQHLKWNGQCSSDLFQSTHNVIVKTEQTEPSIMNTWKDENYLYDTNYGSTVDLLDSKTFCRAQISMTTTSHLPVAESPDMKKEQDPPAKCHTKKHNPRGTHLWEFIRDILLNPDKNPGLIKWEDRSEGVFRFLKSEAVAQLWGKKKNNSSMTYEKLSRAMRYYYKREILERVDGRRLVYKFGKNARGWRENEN
How it was run: as §1

SPI1 = SPI1 (Homo sapiens, UniProt P17947 1-270)
How it was run: as §1

SPIB = SPIB (Homo sapiens, UniProt Q01892 1-262)
SPIB, sequence (Q01892 whole entry): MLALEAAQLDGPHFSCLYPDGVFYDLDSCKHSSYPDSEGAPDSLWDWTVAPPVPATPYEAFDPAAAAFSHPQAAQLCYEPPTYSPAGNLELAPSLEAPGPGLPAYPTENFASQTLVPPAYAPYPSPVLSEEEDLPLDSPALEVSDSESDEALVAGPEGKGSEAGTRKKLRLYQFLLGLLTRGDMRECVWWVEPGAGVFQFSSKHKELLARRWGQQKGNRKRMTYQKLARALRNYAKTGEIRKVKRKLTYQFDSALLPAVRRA
How it was run: as §1

ELK3 = target: T6, ELK3 (Homo sapiens, UniProt P41970 1-407)
T6 sequence: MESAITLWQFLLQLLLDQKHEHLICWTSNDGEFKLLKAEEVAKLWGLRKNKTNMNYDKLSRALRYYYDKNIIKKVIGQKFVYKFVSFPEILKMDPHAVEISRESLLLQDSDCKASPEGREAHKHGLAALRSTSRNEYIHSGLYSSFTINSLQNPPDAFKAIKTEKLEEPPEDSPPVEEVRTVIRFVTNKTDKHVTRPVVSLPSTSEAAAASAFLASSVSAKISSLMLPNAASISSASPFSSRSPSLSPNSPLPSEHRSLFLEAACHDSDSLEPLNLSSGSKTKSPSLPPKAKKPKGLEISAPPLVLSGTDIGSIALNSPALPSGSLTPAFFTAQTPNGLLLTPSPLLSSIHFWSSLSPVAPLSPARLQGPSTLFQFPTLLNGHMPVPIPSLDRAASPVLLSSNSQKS
How it was run: as §1

Sequence	binding signal (FLI1)	binding signal (ELK1)	binding signal (GABPA)	binding signal (ERG)	binding signal (ELF1)	binding signal (EHF)	binding signal (SPI1)	binding signal (SPIB)	binding signal (ELK3)
GATCCC	1.16 fold enrichment (6-mer frequency, TF over GST control)	1.16 fold enrichment (6-mer frequency, TF over GST control)	1.15 fold enrichment (6-mer frequency, TF over GST control)	1.23 fold enrichment (6-mer frequency, TF over GST control)	1.27 fold enrichment (6-mer frequency, TF over GST control)	1.17 fold enrichment (6-mer frequency, TF over GST control)	1.11 fold enrichment (6-mer frequency, TF over GST control)	1.17 fold enrichment (6-mer frequency, TF over GST control)	1.14 fold enrichment (6-mer frequency, TF over GST control)
TATGGT	1.38 fold enrichment (6-mer frequency, TF over GST control)	1.3 fold enrichment (6-mer frequency, TF over GST control)	1.32 fold enrichment (6-mer frequency, TF over GST control)	1.22 fold enrichment (6-mer frequency, TF over GST control)	1.37 fold enrichment (6-mer frequency, TF over GST control)	1.39 fold enrichment (6-mer frequency, TF over GST control)	1.28 fold enrichment (6-mer frequency, TF over GST control)	1.3 fold enrichment (6-mer frequency, TF over GST control)	1.17 fold enrichment (6-mer frequency, TF over GST control)
TCCTCT	1.58 fold enrichment (6-mer frequency, TF over GST control)	1.57 fold enrichment (6-mer frequency, TF over GST control)	1.57 fold enrichment (6-mer frequency, TF over GST control)	1.7 fold enrichment (6-mer frequency, TF over GST control)	1.64 fold enrichment (6-mer frequency, TF over GST control)	1.7 fold enrichment (6-mer frequency, TF over GST control)	2.95 fold enrichment (6-mer frequency, TF over GST control)	1.72 fold enrichment (6-mer frequency, TF over GST control)	1.6 fold enrichment (6-mer frequency, TF over GST control)
CACCCC	1.2 fold enrichment (6-mer frequency, TF over GST control)	1.3 fold enrichment (6-mer frequency, TF over GST control)	1.35 fold enrichment (6-mer frequency, TF over GST control)	1.22 fold enrichment (6-mer frequency, TF over GST control)	1.28 fold enrichment (6-mer frequency, TF over GST control)	1.19 fold enrichment (6-mer frequency, TF over GST control)	1.24 fold enrichment (6-mer frequency, TF over GST control)	1.32 fold enrichment (6-mer frequency, TF over GST control)	1.31 fold enrichment (6-mer frequency, TF over GST control)
GTCTCT	1.41 fold enrichment (6-mer frequency, TF over GST control)	1.26 fold enrichment (6-mer frequency, TF over GST control)	1.31 fold enrichment (6-mer frequency, TF over GST control)	1.33 fold enrichment (6-mer frequency, TF over GST control)	1.29 fold enrichment (6-mer frequency, TF over GST control)	1.19 fold enrichment (6-mer frequency, TF over GST control)	1.32 fold enrichment (6-mer frequency, TF over GST control)	1.25 fold enrichment (6-mer frequency, TF over GST control)	1.14 fold enrichment (6-mer frequency, TF over GST control)
TACTAG	1.09 fold enrichment (6-mer frequency, TF over GST control)	1.09 fold enrichment (6-mer frequency, TF over GST control)	1.07 fold enrichment (6-mer frequency, TF over GST control)	1.06 fold enrichment (6-mer frequency, TF over GST control)	1.11 fold enrichment (6-mer frequency, TF over GST control)	1.09 fold enrichment (6-mer frequency, TF over GST control)	1 fold enrichment (6-mer frequency, TF over GST control)	1 fold enrichment (6-mer frequency, TF over GST control)	1.05 fold enrichment (6-mer frequency, TF over GST control)
CTAAAA	1.13 fold enrichment (6-mer frequency, TF over GST control)	1.12 fold enrichment (6-mer frequency, TF over GST control)	1.18 fold enrichment (6-mer frequency, TF over GST control)	1.2 fold enrichment (6-mer frequency, TF over GST control)	1.13 fold enrichment (6-mer frequency, TF over GST control)	1.1 fold enrichment (6-mer frequency, TF over GST control)	1.26 fold enrichment (6-mer frequency, TF over GST control)	1.1 fold enrichment (6-mer frequency, TF over GST control)	1.13 fold enrichment (6-mer frequency, TF over GST control)
